Measured values: the supplement of paper PMC9950053
Structures can show the parent of a compound that is named as a salt.

test system: Danio rerio larvae (5 dpf); test: combined upward orientation toward moving lines (periods 7-14) minus DMSO control (percentage points); higher = more orientation with moving lines than DMSO larvae; details: 10 µM; exposure time: 3 h pre-incubation + 3 h imaging
Protocol: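 Wild-type 5 dpf zebrafish larvae (n=48 per drug, 96-well plates, 28.5 °C) were exposed to Tocris FDA-approved library compounds at 10 µM (0.1% DMSO) for 3 h before and 3 h during imaging. Images were taken every 6 s during visual (moving coloured lines) and acoustic stimuli, and larvae were tracked with the DeepLabCut-based Z-LaP Tracker. Each behavioural measure is the treated-group mean minus the DMSO vehicle control mean (n=844), in percentage points. This mapping covers compounds with 4-character plate codes.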

Row | Compound | combined upward orientation toward moving lines
1 | C[C@]12CCC(=O)C=C1CC[C@@H]1[C@@H]2[C@@H](O)C[C@@]2(C)[C@H]1CC[C@]2(O)C(=O)CO [Hydrocortisone] | 0.758
2 | CC(C)Nc1cccnc1N1CCN(C(=O)c2cc3cc(NS(C)(=O)=O)ccc3[nH]2)CC1 [Delavirdine mesylate] | -7.64
3 | CCN(Cc1ccncc1)C(=O)C(CO)c1ccccc1 (stereo not given) [Tropicamide] | 3.89
4 | NC(=O)c1ncn([C@@H]2O[C@H](CO)[C@@H](O)[C@H]2O)n1 [Ribavirin] | -1.89
5 | CCOC(=O)N1CCC(=C2c3ccc(Cl)cc3CCc3cccnc32)CC1 [Loratidine] | -3.52
6 | COc1ccc(C[C@@H](C)NC[C@H](O)c2ccc(O)c(NC=O)c2)cc1 [Arformoterol tartrate] | 0.636
7 | C/C(O)=C(\C#N)C(=O)Nc1ccc(C(F)(F)F)cc1 [Teriflunomide] | -3.07
8 | C[C@@H](O[C@H]1OCCN(Cc2n[nH]c(=O)[nH]2)[C@H]1c1ccc(F)cc1)c1cc(C(F)(F)F)cc(C(F)(F)F)c1 [Aprepitant] | 4.05
9 | O=C1CCc2cc(OCCCCc3nnnn3C3CCCCC3)ccc2N1 [Cilostazol] | -4.64
10 | CCCCC1=NC2(CCCC2)C(=O)N1Cc1ccc(-c2ccccc2-c2nnn[nH]2)cc1 [Irbesartan] | -8.87
11 | Brc1c(NC2=NCCN2)ccc2nccnc12 | -1.14
12 | CN(C)CCC[C@@]1(c2ccc(F)cc2)OCc2cc(C#N)ccc21 [Escitalopram oxalate] | -1.11
13 | O=C(O)CCCc1ccccc1 [Sodium 4-Phenylbutyrate] | -3.45
14 | Cc1ccc(N(CC2=NCCN2)c2cccc(O)c2)cc1 [Phentolamine Mesylate] | 4.89
15 | COc1cccc2c1C(=O)c1c(O)c3c(c(O)c1C2=O)C[C@@](O)(C(=O)CO)C[C@@H]3O[C@H]1C[C@H](N)[C@H](O)[C@H](C)O1 [Doxorubicin hydrochloride] | -1.38
16 | CC(CCc1ccc(O)cc1)NCCc1ccc(O)c(O)c1 (stereo not given) [Dobutamine hydrochloride] | 0.917
17 | OCCN(CCO)c1nc(N2CCCCC2)c2nc(N(CCO)CCO)nc(N3CCCCC3)c2n1 [Dipyridamole] | -2.19
18 | Cn1nnc2c(C(N)=O)ncn2c1=O [Temozolomide] | -6.36
19 | CCc1c2c(nc3ccc(OC(=O)N4CCC(N5CCCCC5)CC4)cc13)-c1cc3c(c(=O)n1C2)COC(=O)[C@]3(O)CC | -3.82
20 | Nc1nc(Cl)nc2c1ncn2[C@@H]1O[C@H](CO)[C@@H](O)[C@@H]1F [Clofarabine] | -4.29

Row | Compound | combined upward orientation toward moving lines
21 | CC(=O)O[C@]1(C(C)=O)CC[C@H]2[C@@H]3C=C(C)C4=CC(=O)CC[C@]4(C)[C@H]3CC[C@@]21C [Megestrol Acetate] | -1.8
22 | C[C@H]1C[C@@H]2[C@H]([C@@H](O)C[C@@]3(C)[C@H]2CC[C@]3(O)C(=O)CO)[C@@]2(C)C=CC(=O)C=C12 [Methylprednisolone] | -7.43
23 | CC/C(=C(\c1ccccc1)c1ccc(OCCN(C)C)cc1)c1ccccc1 [Tamoxifen citrate] | -3.88
24 | COc1ccc(Cl)cc1C(=O)NCCc1ccc(S(=O)(=O)NC(=O)NC2CCCCC2)cc1 [Glibenclamide] | -10.9
25 | C=C1[C@H](CO)[C@@H](O)C[C@@H]1n1cnc2c(=O)[nH]c(N)nc21 [Entecavir] | -3.62
26 | CC(C)[C@H]1CC[C@H](C(=O)N[C@H](Cc2ccccc2)C(=O)O)CC1 [Nateglinide] | -0.86
27 | CN(C)CCc1c[nH]c2ccc(Cn3cncn3)cc12 [Rizatriptan benzoate] | -1.53
28 | CCCN(CCC)S(=O)(=O)c1ccc(C(=O)O)cc1 [Probenecid] | -6.67
29 | NS(=O)(=O)c1cc(C(=O)O)c(NCc2ccco2)cc1Cl [Furosemide] | -2.41
30 | O=C(c1ccc(OCCN2CCCCC2)cc1)c1c(-c2ccc(O)cc2)sc2cc(O)ccc12 [Raloxifene hydrochloride] | -2.81
31 | C[C@]12CC[C@@H]3c4ccc(O)cc4C[C@@H](CCCCCCCCC[S+]([O-])CCCC(F)(F)C(F)(F)F)[C@H]3[C@@H]1CC[C@@H]2O (stereo not given in full) | 0.781
32 | C[C@H](Cc1cc2c(c(C(N)=O)c1)N(CCCO)CC2)NCCOc1ccccc1OCC(F)(F)F [Silodosin] | -4.66
33 | CN1CCC[C@@H]1CCO[C@](C)(c1ccccc1)c1ccc(Cl)cc1 [Clemastine fumarate] | 4.64
34 | CCOc1ccccc1OCCN[C@H](C)Cc1ccc(OC)c(S(N)(=O)=O)c1 [Tamsulosin hydrochloride] | -16.3
35 | CC(C)(C(=O)c1cccnc1)c1cccnc1 [Metyrapone] | -5.62
36 | Nc1nc2c(ncn2COCCO)c(=O)[nH]1 [Acyclovir] | 0.15
37 | CC1(C)O[C@@H]2[C@@H](CO[C@@]3(COS(N)(=O)=O)OC(C)(C)O[C@@H]23)O1 [Topiramate] | -4.17
38 | Nc1cccc2c1CN(C1CCC(=O)NC1=O)C2=O (stereo not given) [Lenalidomide] | 2.56
39 | Cc1ccc(-c2cc(C(F)(F)F)nn2-c2ccc(S(N)(=O)=O)cc2)cc1 [Celecoxib] | -15.8
40 | COCCCOc1cc(C[C@@H](C[C@H](N)[C@@H](O)C[C@H](C(=O)NCC(C)(C)C(N)=O)C(C)C)C(C)C)ccc1OC [Aliskiren hemifumarate] | -2.45
